According to PubChem BioAssay AID1851 (National Center for Advancing Translational Sciences (NCATS), 2009):
“And” between values parts separate entries of the source, which are not always exact repeats. Equal values may be shown once. In all, about 16,000 compounds went through this assay and about 2,600 (16%) were called active. About 20% were inconclusive and are not listed. Calls follow the shape of the dose curve; as a rule, active = well fitted curve in the direction sought with a large enough effect; inconclusive = small, poorly fitted or top-dose-only effect, or effect the other way; inactive = no such curve, though single readings can be large or run the other way. These entries were drawn from the full list. A structure can be active in one record and inactive in another.

target: Cytochrome P450 2D6 (Homo sapiens) (UniProt P10635); assay: Cytochrome panel assay with activity outcomes; details: recombinant CYP, pro-luciferin dealkylation, luminescence, p450-cyp2d6; series mostly up to 57.1 µM; activity, negative = inhibition: at the top concentration
Sequence (P10635 whole entry, looked up): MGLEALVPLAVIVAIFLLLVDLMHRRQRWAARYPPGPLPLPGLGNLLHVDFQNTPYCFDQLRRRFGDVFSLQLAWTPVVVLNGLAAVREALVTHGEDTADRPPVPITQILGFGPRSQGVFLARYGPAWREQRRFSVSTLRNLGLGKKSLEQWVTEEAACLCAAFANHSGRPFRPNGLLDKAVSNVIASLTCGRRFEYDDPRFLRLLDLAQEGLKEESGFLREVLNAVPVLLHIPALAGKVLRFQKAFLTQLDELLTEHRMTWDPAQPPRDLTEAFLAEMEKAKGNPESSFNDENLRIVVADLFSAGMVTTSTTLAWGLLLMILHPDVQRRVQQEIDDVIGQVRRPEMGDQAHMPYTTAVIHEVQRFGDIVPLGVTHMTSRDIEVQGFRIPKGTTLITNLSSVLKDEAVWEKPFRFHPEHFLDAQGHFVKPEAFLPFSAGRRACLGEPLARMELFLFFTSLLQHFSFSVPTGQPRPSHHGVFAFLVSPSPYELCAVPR
% is scaled to controls: 0 for no effect and ±100 for the full control effect.

Compound	activity, negative = inhibition	AC50
OCCNc1ncnc2nc[nH]c12	-4.05% [at 11.4 µM] (inactive)	
CN1CCN(c2ncc3nc(-c4cc(F)cc(F)c4)c(=O)n(C)c3n2)CC1	3.01% (inactive)	
COc1ccc2[nH]cc(CCNc3ncnc4ccc(-c5c(C)noc5C)cc34)c2c1		6.31 µM (active)
CCn1c(-c2ccccc2Cl)nn(CC(=O)Nc2ccc(OC)cc2)c1=S	-2.11% (inactive)	
CN(C)c1ncc2nc(-c3ccc(F)cc3)c(=O)n(CCc3ccccc3)c2n1	0.289% (inactive)	
CCOC(=O)C1=C(CSc2nc3ccccc3s2)NC(=O)NC1c1cccc([N+](=O)[O-])c1 (stereo not drawn)	-18.2% (inactive)	
COc1ccc(-c2cc(C(F)(F)F)nc(SCc3cccc(C(=O)O)c3)n2)cc1	22.7% (inactive)	
Cc1cc(C)cc(Oc2coc3cc(OC(=O)c4cccs4)ccc3c2=O)c1	3.44% (inactive)	
N#Cc1cccc(-c2cc(-n3ccnc3)ncn2)c1	-20.9% (inactive)	
CCN1CCN(C(=O)N[C@H](C(=O)N[C@@H]2C(=O)N3[C@@H]2SC(C)(C)[C@@H]3C(=O)O)c2ccccc2)C(=O)C1=O	-0.322% [at 25.6 µM] (inactive)	
COC(=O)C1(Cc2ccccc2)C=C2C(=C(C(C)C)C(=O)C2C)CN1 (stereo not drawn)		12.6 µM (active)
CO/N=C\c1ccc(C(=O)N2[C@H](c3ccc(C)cc3)[C@@H](C)CC[C@H]2C(=O)OC)cc1	16% [at 11.4 µM] (inactive)	
CCOC(=O)N1CCN(C(=O)C(C)SCc2ccccc2)CC1 (stereo not drawn)	-25.5% (inactive)	
Cc1nc(Sc2ccccc2)c(C#N)cc1-c1ccccc1	-7.18% (inactive)	
C#CCCCO/N=C1/C[C@@H](O)[C@@H](O)[C@@H]2[C@@H]3C(=O)N(CC)C(=O)[C@H]3CC[C@@H]12	-16.9% [at 11.4 µM] (inactive)	
COc1cc(/C=C/C(=O)O)cc(S(=O)(=O)NCCCO)c1OC	-3.23% (inactive)	
Cc1cc(Cl)nc2ccc(Cc3ccc4nc(Cl)cc(C)c4c3)cc12	-2.9% [at 11.4 µM] (inactive)	
COC(=O)N1CCC2(CCN(Cc3nccs3)CC2)CC1	1.21% (inactive)	
COc1cccc(-c2nccc(NCc3ccc(OC)cc3OC)n2)c1		12.6 µM (active)
O=S(=O)(C[C@H](O)C(Cl)(Cl)Cl)NNc1ccccc1	17.4% [at 11.4 µM] (inactive)	

Compound	activity, negative = inhibition	AC50
S=C1N[C@H](c2ccccc2)N[C@H](c2ccccc2)S1		3.98 µM (active)
COCCn1c(=O)cnc2cnc(Nc3ccccc3)nc21	-5.45% (inactive)	
N#CCCn1c(=O)cnc2cnc(N3CCNCC3)nc21	1.14% (inactive)	
COc1cccc(NC(=S)NN2CCN(C)CC2)c1	-18.7% (inactive)	
Cc1cccc(OCC(=O)N2CCC(N3CCCCCC3)CC2)c1		4.47 µM (active)
CN(C)c1ncc2ncc(=O)n(CCC#N)c2n1	3.67% (inactive)	
CC(=O)OC[C@@H]1O[C@@H](O/N=C2/C[C@@H](O)[C@@H](O)[C@@H]3[C@@H]4C(=O)N(c5cccc(Oc6ccccc6)c5)C(=O)[C@H]4CC[C@H]23)[C@H](OC(C)=O)[C@H](OC(C)=O)[C@@H]1OC(C)=O	0.346% [at 11.4 µM] (inactive)	
CCNc1ncc2nc(-c3cc(F)cc(F)c3)c(=O)n(CCC#N)c2n1		0.0631 µM (active)
CCCC[C@@H]1C[C@H]1C(NC(=O)c1cccs1)c1ccc(C(F)(F)F)cc1 (stereo partly drawn)	3.39% (inactive)	
COc1ccc(-n2c(=O)c(CCc3ccccc3)nc3cncnc32)cc1	-18.1% (inactive)	
O=S(=O)(c1ccccc1)N1CCC2(CCN(Cc3ccccc3)CC2)CC1	-2.12% (inactive)	
NC1CCN(c2cccc(Cl)n2)CC1		10 µM (active)
O=c1[nH]c(=O)c2nc3ccccc3nc2[nH]1	9.16% (inactive)	
COc1cc(C2NC(=O)NC(O)(C(F)(F)F)C2C(=O)c2ccc(Cl)cc2)ccc1O (stereo not drawn)	3.72% (inactive)	
CCc1nc(N[C@H](C(=O)O)C(C)CC)c2oc3ccccc3c2n1 (stereo partly drawn)	8.52% (inactive)	
CCCC1CCC(c2ccc(C(N)=O)cc2)CC1 (stereo not drawn)	22.9% (inactive)	
O=C1C=C[C@@H](O)[C@H]2[C@@H]3C(=O)N(c4cccc(Oc5ccccc5)c4)C(=O)[C@@H]3CC[C@H]12	-0.0224% [at 11.4 µM] (inactive)	
COc1ccc(-c2nc3cnc(OC)nc3n(Cc3cccc(OC)c3)c2=O)cc1	1.59% (inactive)	
O=C1NC(=O)C(c2ccccc2)(c2ccccc2)N1	3.16% (inactive)	
Nc1nc(-c2cccnc2)cc(-c2cc(-c3cccnc3)nc(N)n2)n1	-6.86% [at 11.4 µM] (inactive)	

Compound	activity, negative = inhibition	AC50
Cc1ccc(N=Nc2c(N)[nH]n3c(=O)c4c(nc23)CCCC4)cc1	-22% (inactive)	
COc1ccccc1CNc1cc(-c2ccccc2OC)ncn1		20 µM (active)
CCOC(=O)N1CCN(S(=O)(=O)c2ccc3[nH]cc(C(=O)O)c(=O)c3c2)CC1	1.73% (inactive)	
O=C(OCc1ccc(Cl)cc1Cl)c1cccnc1Cl		15.8 µM (active)
Nc1ccc(N=Nc2ccc(-c3ccc(O)cc3)cc2)c2ccc(S(=O)(=O)O)cc12	3.2% [at 11.4 µM] (inactive)	
CSc1ccccc1NC(=O)CSCc1ccc(C)cc1		14.1 µM (active)
Cc1ccc(/C(C#N)=C/c2cccc([N+](=O)[O-])c2)cc1	8% [at 11.4 µM] (inactive)	
O=C(O)c1ccc(NS(=O)(=O)Cc2ccccc2)cc1	0.0348% [at 11.4 µM] (inactive)	
COC(=O)CSc1nc(C)cc(C(F)(F)F)c1C#N	15.4% (inactive)	
COCCNc1ncnc2ccc(-c3c(C)noc3C)cc12	-2.91% (inactive)	
CO[C@@]12C[C@@H](COC(=O)c3cncc(Br)c3)CN(C)[C@H]1Cc1cn(C)c3cccc2c13		39.8 nM (active) and 20 nM (active)
c1cnc(N2CCN(Cc3ccc4c(c3)OCO4)CC2)nc1		1 µM (active) and 200 nM (active) and inactive
Cc1nnc(-c2cnn(-c3ccccc3)c2N)n1Cc1ccc(F)cc1	9.82% (inactive)	
COc1cccc(-c2[nH]nc3c2C(c2ccc(C)o2)C(C#N)=C(N)O3)c1 (stereo not drawn)	-18.8% (inactive)	
COc1ccc(NS(=O)(=O)c2cc(-c3nnnn3C)ccc2OC)cc1	-18.8% (inactive)	
Cc1ccccc1NC(=O)c1cccc2nc3ccccc3nc12	-15.8% (inactive)	
CCOc1cc(/C=N/NC(=O)CN2CCCCC2)ccc1OCc1ccccc1	-0.59% (inactive)	
CN1CCN(c2ncc3nc(-c4cccs4)c(=O)n(Cc4cccs4)c3n2)CC1	-8.7% (inactive)	
